In PubChem BioAssay AID1159580 (chemical genetic matrix, 2015):
Values joined by “and” are separate entries in the source; they are usually repeats but may differ in a detail not shown here. Identical values can stand only once. In all, about 5,500 compounds went through this assay and about 2,000 (36%) were called active. Not shown: some 18% with an inconclusive outcome. Cut-off read from the data, not from the text of the source: active = normalized growth mostly below about 0.91 (no sharp cut-off); inconclusive = no clear call, values can overlap the other calls; inactive = mostly above about 0.92. The list shows a part of the results.

Assay: chemical genetic growth profiling, strain panel (AID 1159580);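 note: tested at 20 µM; growth read once vehicle control cultures reached saturation at 30 °C; 1 = growth at the plate median or of vehicle wells; lower values mean less growth of the strain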
Conditions: S. cerevisiae deletion strains, growth OD

Measured: normalized growth

NC(N)=Nc1nc(CSCCC(N)=NS(N)(=O)=O)cs1
inactive: locus YAL013W, strain DEP1, hits give low values 1 | locus YAL021C, strain ccr4, hits give low values 0.996 | locus YAL026C, strain drs2, hits give low values 0.995 | locus YAL030W, strain snc1, hits give low values 0.982 | locus YAL040C, strain CLN3, hits give low values 0.997 | locus YBL061C, strain skt5, hits give low values 0.978 | locus YBR009C, strain hhf1, hits give low values 1.01 | locus YBR021W, strain FUR4, hits give low values 0.996 | locus YBR023C, strain chs3, hits give low values 0.997 | locus YBR171W, strain sec66, hits give low values 0.958 | locus YBR229C, strain ROT2, hits give low values 1 | locus YBR231C, strain swc5, hits give low values 0.959 | locus YBR279W, strain paf1, hits give low values 0.997 | locus YCL011C, strain gbp2, hits give low values 0.993 | locus YCL016C, strain dcc1, hits give low values 0.992 | locus YCL029C, strain bik1, hits give low values 1.02 | locus YCL061C, strain MRC1 (second series), hits give low values 1.01 | locus YCL069W, strain vba3, hits give low values 0.991 | locus YCR088W, strain abp1, hits give low values 0.978 | locus YDL005C, strain med2, hits give low values 0.974 | locus YDL035C, strain GPR1, hits give low values 1 | locus YDL040C, strain nat1, hits give low values 0.969 | locus YDL074C, strain BRE1, hits give low values 1.03 | locus YDL101C, strain DUN1, hits give low values 1.01 | locus YDL134C, strain PPH21, hits give low values 1.01 | locus YDL185W, strain tfp1, hits give low values 1.01 | locus YDL192W, strain arf1, hits give low values 1.01 | locus YDR001C, strain nth1, hits give low values 0.972 | locus YDR069C, strain doa4, hits give low values 0.968 | locus YDR101C, strain arx1, hits give low values 1.01 | locus YDR137W, strain rgp1, hits give low values 1 | locus YDR150W, strain NUM1, hits give low values 0.996 | locus YDR159W, strain sac3, hits give low values 0.986 | locus YDR162C, strain NBP2, hits give low values 1.01 | locus YDR195W, strain ref2 0.969 | locus YDR297W, strain sur2, hits give low values 0.997 | locus YDR318W, strain mcm21, hits give low values 1.02 | locus YDR334W, strain swr1, hits give low values 0.967 | locus YDR335W, strain msn5, hits give low values 0.968 | locus YDR363W, strain ESC2, hits give low values 0.999 | locus YDR388W, hits give low values 1.01 | locus YDR392W, strain spt3, hits give low values 1.02 | locus YDR502C, strain sam2, hits give low values 1 | locus YEL003W, strain gim4, hits give low values 0.983 | locus YEL037C, strain rad23, hits give low values 0.975 | locus YEL061C, strain CIN8 (second series), hits give low values 0.992 | locus YEL061C, strain CIN8, hits give low values 1.01 | locus YER002W, strain NOP16, hits give low values 1 | locus YER015W, strain faa2, hits give low values 0.986 | locus YER016W, strain bim1, hits give low values 1.01 | locus YER110C, hits give low values 1.01 | locus YER111C, strain swi4, hits give low values 0.991 | locus YER155C, strain BEM2 (second series), hits give low values 0.988 | locus YER155C, strain BEM2, hits give low values 1 | locus YER167W, strain BCK2, hits give low values 1.01 | locus YFR010W, strain ubp6, hits give low values 1 | locus YGL078C, strain dbp3, hits give low values 1 | locus YGL086W, strain mad1, hits give low values 0.996 | locus YGL167C, strain pmr1, hits give low values 0.961 | locus YGL173C, strain kem1, hits give low values 0.976 | locus YGL227W, strain vid30, hits give low values 0.964 | locus YGL240W, strain doc1, hits give low values 0.973 | locus YGL248W, strain PDE1, hits give low values 0.985 | locus YGL253W, strain hxk2, hits give low values 0.991 | locus YGR078C, strain PAC10, hits give low values 1.03 | locus YGR229C, strain SMI1, hits give low values 0.989 and 0.992 | locus YGR252W, strain gcn5, hits give low values 0.993 | locus YHR013C, strain ard1, hits give low values 1.01 | locus YHR027C, strain rpn1, hits give low values 0.993 | locus YHR030C, strain SLT2, hits give low values 1.01 and 0.989 | locus YHR079C, strain IRE1 (second series), hits give low values 1.01 | locus YHR079C, strain IRE1, hits give low values 0.972 | locus YHR094C, strain hxt1, hits give low values 1.01 | locus YHR129C, strain ARP1, hits give low values 1.01 | locus YHR142W, strain chs7, hits give low values 0.959 | locus YHR200W, strain rpn10, hits give low values 1.01 | locus YIL066C, strain RNR3, hits give low values 1.01 | locus YIL073C, strain SPO22, hits give low values 1.04 | locus YIL125W, strain kgd1, hits give low values 1 | locus YIR030C, strain dcg1, hits give low values 1.01 | locus YJL092W, strain hpr5, hits give low values 0.987 | locus YJL095W, strain BCK1 (second series), hits give low values 0.993 | locus YJL095W, strain BCK1, hits give low values 1.04 and 0.984 | locus YJL115W, strain asf1, hits give low values 0.983 | locus YJL129C, strain trk1, hits give low values 0.944 | locus YJL134W, strain LCB3, hits give low values 1 | locus YJL154C, strain vps35, hits give low values 0.983 | locus YJL164C, strain tpk1, hits give low values 1.01 | locus YJL166W, strain qcr8, hits give low values 0.981 | locus YJL168C, strain set2, hits give low values 1.01 | locus YJL187C, strain SWE1 (second series), hits give low values 1.02 | locus YJL187C, strain SWE1, hits give low values 0.984 | locus YJR043C, strain POL32, hits give low values 1.01 | locus YJR066W, strain TOR1, hits give low values 0.921 | locus YJR075W, strain HOC1, hits give low values 1.01
